The text below walks through data of a collection of fitness landscapes (doi:10.1016/j.celrep.2020.107928).

B1: Caulobacter ParB omega fusion; a variant is named by its letters at X, in order, B8GW30 (parent)
chain: MESVVVGEPGMSEGRRGLGRGLSALLGEVDAAPAQAPGEQLGGSREAPIEILQRNPDQPRRTFREEDLEDLSNSIREKGVLQPILVRPSPDTAGEYQIVAGERAWRAAQRAGLKTVPIMVRELDDLAVLEIGIIENVQRADLNVLEEALSYKVLMEKFERTQENIAQTIGKSXSHVANXMRLLXLPDEVQSYLVSGELTAXHARAIAAAADPVALAKQIIEGGLSVRETEALARKAPNLSAGKSKGGRPPRVKDTDTQALESDLSSVLGLDVSIDHRGSTGTLTITYATLEQLDDLCNRLTRGI

Over roughly 81,000 sequences, “one-hybrid fitness for binding NBS DNA” has its median near -0.1; the highest 2% begin near 0.36. Only a selection was taken, and the highest values are over-represented in it overall. A value given as a limit tells only on which side of the number the result lay.

The assay covers variants of B1. Nature of the assay: one-hybrid fitness for binding NBS DNA (the Noc-binding site; scaled: cognate 1, non-cognate 0); higher = stronger binding. To be noted: with NBS DNA site. In short, it runs like this: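 On M9-minus-histidine containing 0.1 mM IPTG and 5 mM 3-AT, E. coli USO cells with a HIS3 reporter, site 19 bp from the promoter, grew 48 hours at 37°C to select Caulobacter ParB libraries randomised at four specificity codons. Plasmids from before and after were Illumina-sequenced, with three replicate libraries pooled and variants under 10 reads left out. Fitness is the log change in variant-to-wild-type read ratio, rescaled against cognate and non-cognate.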
For the variant VKTS, the “one-hybrid fitness for binding NBS DNA” value is at most 0.2.

On to LYFR, for which the “one-hybrid fitness for binding NBS DNA” value was at most 0.2. As to CLSP, the “one-hybrid fitness for binding NBS DNA” value was at most 0.2. In the case of QWKS, the “one-hybrid fitness for binding NBS DNA” value is at most 0.2. Turning to SAIE, the “one-hybrid fitness for binding NBS DNA” value was at most 0.2. With RRVA, the “one-hybrid fitness for binding NBS DNA” value worked out at 0.571.

For RCVA, the “one-hybrid fitness for binding NBS DNA” value is at most 0.2. For RSVA, the “one-hybrid fitness for binding NBS DNA” value is at most 0.2. The figure for SFPF is at most 0.2. For CLCS, the “one-hybrid fitness for binding NBS DNA” value is at most 0.2. With HDRG, the “one-hybrid fitness for binding NBS DNA” value is at most 0.2. Regarding PCMM, the “one-hybrid fitness for binding NBS DNA” value is at most 0.2. As to QSDS, the “one-hybrid fitness for binding NBS DNA” value is at most 0.2.

Consider QSNH, for which the “one-hybrid fitness for binding NBS DNA” value is 0.273.

Regarding QANP, the “one-hybrid fitness for binding NBS DNA” value is at most 0.2.

In the case of QMNP, the “one-hybrid fitness for binding NBS DNA” value was at most 0.2.

In the case of QHNN, the “one-hybrid fitness for binding NBS DNA” value is at most 0.2. On to QANS, for which the “one-hybrid fitness for binding NBS DNA” value came to 0.392.

In the case of QMNS, the “one-hybrid fitness for binding NBS DNA” value worked out at 0.458. The figure for QMDS is at most 0.2. QHNS: the “one-hybrid fitness for binding NBS DNA” value came to 0.419. On to QSNS, for which the “one-hybrid fitness for binding NBS DNA” value is 0.421. Consider QADS, for which the “one-hybrid fitness for binding NBS DNA” value was at most 0.2. On to QHDS, for which the “one-hybrid fitness for binding NBS DNA” value is at most 0.2.

Take KNIF: the “one-hybrid fitness for binding NBS DNA” value was at most 0.2.

WQYS: the “one-hybrid fitness for binding NBS DNA” value is at most 0.2. The figure for YNRS is at most 0.2; for VAGY it is at most 0.2; for ITFA it is at most 0.2. Turning to TSRF, the “one-hybrid fitness for binding NBS DNA” value was at most 0.2.

Turning to KQID, the “one-hybrid fitness for binding NBS DNA” value was at most 0.2. Turning to QLDS, the “one-hybrid fitness for binding NBS DNA” value was at most 0.2.

On to QCNS, for which the “one-hybrid fitness for binding NBS DNA” value amounted to 0.534.

Consider QLNP, for which the “one-hybrid fitness for binding NBS DNA” value is at most 0.2. In the case of QLNS, the “one-hybrid fitness for binding NBS DNA” value turned out to be 0.385. Take QPNS: the “one-hybrid fitness for binding NBS DNA” value was at most 0.2. Consider QINS, for which the “one-hybrid fitness for binding NBS DNA” value was found to be 0.329. For the variant CAVL, the “one-hybrid fitness for binding NBS DNA” value was at most 0.2. With QRKQ, the “one-hybrid fitness for binding NBS DNA” value is 0.492. To QRPQ belongs at most 0.2; to QPKQ, at most 0.2; to QRVQ, 0.511. To QSKQ belongs 0.351.

Take QPVQ: the “one-hybrid fitness for binding NBS DNA” value turned out to be 0.598. Consider QSVQ, for which the “one-hybrid fitness for binding NBS DNA” value was found to be 0.291.

With QWKF, the “one-hybrid fitness for binding NBS DNA” value was at most 0.2. Take LTYT: the “one-hybrid fitness for binding NBS DNA” value is at most 0.2. Turning to THMS, the “one-hybrid fitness for binding NBS DNA” value is at most 0.2. QFPN: the “one-hybrid fitness for binding NBS DNA” value is at most 0.2. Turning to GTPY, the “one-hybrid fitness for binding NBS DNA” value is at most 0.2. For the variant EAGR, the “one-hybrid fitness for binding NBS DNA” value is at most 0.2. Regarding MHRT, the “one-hybrid fitness for binding NBS DNA” value was at most 0.2. The figure for RVTR is 0.429; for RVTD it is at most 0.2. Consider RVTN, for which the “one-hybrid fitness for binding NBS DNA” value was at most 0.2. The figure for RVTT is 0.449; for RVTM it is at most 0.2. RVTP: the “one-hybrid fitness for binding NBS DNA” value is at most 0.2.

With RVTS, the “one-hybrid fitness for binding NBS DNA” value stood at 0.392. To RVTH belongs at most 0.2. Regarding RVTY, the “one-hybrid fitness for binding NBS DNA” value was at most 0.2. Turning to LTHY, the “one-hybrid fitness for binding NBS DNA” value is at most 0.2. RNVL: the “one-hybrid fitness for binding NBS DNA” value was at most 0.2.

Consider GFEG, for which the “one-hybrid fitness for binding NBS DNA” value was at most 0.2. To DLLN belongs at most 0.2; to QAHD, at most 0.2. On to MARR, for which the “one-hybrid fitness for binding NBS DNA” value came out at 0.414.

As to QAHQ, the “one-hybrid fitness for binding NBS DNA” value was at most 0.2. Turning to MARN, the “one-hybrid fitness for binding NBS DNA” value is at most 0.2.

As to QAPR, the “one-hybrid fitness for binding NBS DNA” value amounted to 0.275. In the case of QAGH, the “one-hybrid fitness for binding NBS DNA” value was at most 0.2. To QAYR belongs 0.464; to QAGR, 0.525; to MAYR, at most 0.2. For QAIR, the “one-hybrid fitness for binding NBS DNA” value is 0.308. Take QAGD: the “one-hybrid fitness for binding NBS DNA” value was at most 0.2.

QAHR: the “one-hybrid fitness for binding NBS DNA” value came out at 0.541. Consider PHID, for which the “one-hybrid fitness for binding NBS DNA” value was at most 0.2.

Take SLRF: the “one-hybrid fitness for binding NBS DNA” value is at most 0.2. The figure for CMGR is at most 0.2; for NAWR it is at most 0.2.

Consider STPW, for which the “one-hybrid fitness for binding NBS DNA” value was at most 0.2.

Turning to CRAL, the “one-hybrid fitness for binding NBS DNA” value is at most 0.2. For the variant FGKT, the “one-hybrid fitness for binding NBS DNA” value is at most 0.2.
